Test results from PubChem BioAssay (NCI).
About 83,000 compounds went through this panel and 20% of them were active in at least one assay; those are over-represented in the sample as a whole.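 Each cell line was grown in a 96-well plate and treated with one concentration of compound for 48 hours. Values below 10 were considered active.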 Values without a mark were called inactive. Activity calls are given as the source filed them.

Tests used:
Test in all cases: NCI-60 one-dose screen, 48 h (100 = growth as untreated, 0 = no growth, -100 = all killed)
Details in all cases: 10 µM unless noted
[1] = system: NCI-H23 lung
[2] = system: NCI-H226 lung
[3] = system: NCI-H322M lung
[4] = system: HOP-62 NSCLC
[5] = system: NCI-H460 lung
[6] = system: HOP-92 NSCLC
[7] = system: NCI-H522 lung
[8] = system: A549/ATCC NSCLC
[9] = system: 786-0 renal
[10] = system: COLO 205 colon
[11] = system: DU-145 prostate
[12] = system: K-562 leukemia
[13] = system: MALME-3M melanoma
[14] = system: MDA-MB-231 breast
[15] = system: RXF 393 renal
[16] = system: SF-268 CNS
[17] = system: SF-295 CNS
[18] = system: SF-539 CNS
[19] = system: UACC-257 melanoma
[20] = system: M14 melanoma

Row | SMILES | growth [1] | growth [2] | growth [3] | growth [4] | growth [5] | growth [6] | growth [7] | growth [8] | growth [9] | growth [10] | growth [11] | growth [12] | growth [13] | growth [14] | growth [15] | growth [16] | growth [17] | growth [18] | growth [19] | growth [20]
1 | Cc1nc2sccn2c1-c1nnc(SCC(C)C)o1 | 85.9% | 62% | 82.1% | 95.2% | 97% | 64.4% | 71.5% | 91.3% | 82.3% | 106% | 99.1% | 52.7% | 97.8% | 87.1% | 104% | 88.5% | 86.1% | 93.3% | 98.7% | 99.9%
2 | COc1cc(/C=C/C(=O)c2ccc(S(=O)(=O)NCCNc3nc(N(C)C)nc(N4CCOCC4)n3)cc2)cc(OC)c1OC | 3.66% (active) | 11.5% | 57.2% | -19.1% (active) | -100% (active) | 50.1% | -100% (active) | 26.5% | -65.1% (active) | 28.3% | 13.8% | -67.8% (active) | 41.2% | -82% (active) | -100% (active) | -3.35% (active) | -68.1% (active) | -87.3% (active) | -26.5% (active) | -54.7% (active)
3 | COc1cc(/C=C/C(=O)c2cnn(-c3cc(=O)[nH]c4ccc(Cl)cc34)c2C)cc(OC)c1OC | -55.9% (active) | -24.2% (active) | 7.2% (active) | -68.3% (active) | -39.1% (active) | -11.9% (active) | -62.9% (active) | -17.1% (active) | -43.9% (active) | -67.7% (active) | -72.8% (active) | -12.4% (active) | -20.4% (active) | -5.1% (active) | -84.1% (active) | -23.8% (active) | -71.5% (active) | -69.3% (active) | -33.8% (active) | -49% (active)
4 | C#CCCCNCCNc1ccnc2cc(Cl)ccc12 | 72.7% | 70.7% | 92% | 79.1% | 83.2% | 53.4% | 41.1% | 84.3% | 58.8% | 10.7% | 74.5% | 19.9% | 88.8% | 66.3% | 36.2% | 87.7% | 48.2% | -13.9% (active) | 0.503% (active) | 61.3%
5 | COC(=O)c1c(C(=O)OC)c2ccc3c4ccccc4ccc3n2c1C(=O)C(C)Br (stereo not given) | 33.4% | 61.7% | 83.4% | 67.1% | 17.2% | 53.5% | -55.9% (active) | 50.5% | 41.9% | 43.2% | 71.7% | 4.34% (active) | 37.9% | 33.1% | 32.8% | 69.3% | 78% | 17.2% | 57% | 46.5%
6 | O=C1c2cccc3c(N4CCN(Cc5ccccc5)CC4)ccc(c23)C(=O)N1c1cccc(-c2nn(-c3ccccc3)cc2-c2nc3ccccc3s2)c1 | 96% | 82% | 101% | 123% | 110% | 105% | 104% | 113% | 101% | 119% | 119% | 97.4% | 98.5% | 105% | 99.8% | 108% | 107% | 97% | 124% | 97.8%
7 | Cc1nn(-c2ccccc2)c2nc(C)n(C(=O)N/N=C/c3cccc([N+](=O)[O-])c3)c(=O)c12 | 77.7% | 105% | 91.7% | 98.6% | 93.7% | 103% | 47.4% | 83.7% | 108% | 117% | 99.9% | 62% | -10.2% (active) | 94.7% | 115% | 101% | 101% | 105% | 78.4% | 80.4%
8 | Cn1ncc2c(N)nc(Oc3ccccc3-c3ccccc3)nc21 | 29.6% | 45.2% | 72.2% | 57.9% | 14.5% | 62.4% | 22.2% | 55.9% | 52.6% | 33.9% | 73.1% | 6.56% (active) | 25.7% | 43% | 25% | 55.6% | 27.2% | 25.9% | 63.5% | 13.6%
9 | CCCCNc1ccc2c3c(cccc13)C(=O)N(c1cccc(-c3nn(-c4ccccc4)cc3-c3nc4ccccc4s3)c1)C2=O | 93.1% | 83.5% | 104% | 107% | 110% | 100% | 99.1% | 117% | 101% | 109% | 106% | 89.5% | 103% | 99.1% | 98.5% | 109% | 104% | 101% | 113% | 99.6%
10 | O=C1/C(=C/c2cccc3c2OCO3)Cc2c(F)cc(Br)cc21 | 97.2% | 106% | 113% | 109% | 117% | 123% | 104% | 111% | 107% | 128% | 115% | 109% | 103% | 115% | 104% | 109% | 96% | 99.7% | 114% | 98.9%
11 | CCc1ccccc1NC(=O)N/C(N)=N/c1nc2ccccc2s1 | -2.24% (active) | 22.5% | 28.3% | -14.9% (active) | 39.5% | -15.2% (active) | -53.5% (active) | 9.65% (active) | -4.92% (active) | -84.1% (active) | -8.39% (active) | 10.6% | 5.84% (active) | -21.3% (active) | 11.8% | 29.6% | -9.81% (active) | -50.4% (active) | 49.7% | 9.76% (active)
12 | ClC(Cn1ncc2c(Nc3cccc(Br)c3)nc(SCCN3CCOCC3)nc21)c1ccc(Br)cc1 (stereo not given) | -20.2% (active) | 32.2% | 47.5% | -12.9% (active) | 27.6% | -18.9% (active) | 13.9% | 15.7% | -66.5% (active) | -79.2% (active) | 28.6% | -37.7% (active) | -38% (active) | -51.8% (active) | -62.2% (active) | 44.7% | -71.3% (active) | -79.1% (active) | -42.8% (active) | -19.5% (active)
13 | CCN1C(=O)N(CC)C2NNC(Sc3c(C(=O)O)c4ccccc4n(CC(C)C)c3=O)=NC21 (stereo not given) | 10.7% | 51.2% | 56.2% | 34.1% | -1.23% (active) | 80.8% | -32.3% (active) | 20.9% | 26.9% | -21.4% (active) | 20% | 5.86% (active) | 48.1% | 15.9% | 81.8% | 55.7% | -14.8% (active) | -29% (active) | 50.3% | 22.4%
14 | Cn1cc(-c2cc(N)n3nc(-c4c[nH]c5ccc(Cl)cc45)cc3n2)c2cccnc21 | -75.7% (active) | -58.4% (active) | -83.6% (active) | -88.9% (active) | -47% (active) | -70.5% (active) | -82.1% (active) | -77.2% (active) | -92.5% (active) | -83.1% (active) | -87.6% (active) | -24.9% (active) | -92.3% (active) | -82.3% (active) | -73.4% (active) | -47.4% (active) | -92.6% (active) | -95.6% (active) | -85.5% (active) | -90.5% (active)
15 | O=C1Nc2ccccc2/C1=C\c1ccc(OCC(=O)c2ccc(Br)cc2)cc1 | 50.9% | 71.6% | 87.5% | 104% | 58.5% | 75.5% | 61.4% | 58.4% | 89.8% | 65.9% | 85.6% | 27.8% | 81% | 82.2% | 67.6% | 86.9% | 58.6% | 81.5% | 73.6% | 73.1%
